# In the supplement of paper PMC3545927:
# The list shows a part of the results. The true hit rate is not given.
# B1: HC402 (peptide)
# chain: CARPYCWHYPAGNASASA
# B2: HC1744 (peptide)
# chain: CAMEECSQILAGNASASA
# B3: HC1945 (peptide)
# chain: CALCTTPCSGAGNASASA
# B4: FS-2163 (peptide)
# chain: CARNRRVTRRAGNASASA
# B5: FS-2162 (peptide)
# chain: CARNRRRVCKAGNASASA
# B6: FS-2283 (peptide)
# chain: CARNRRHIEKAGNASASA
# B7: FS-2732 (peptide)
# chain: CARNRRAFGDAGNASASA
# B8: FS-3013 (peptide)
# chain: CARNSRFRCRAGNASASA
# B9: HC550 (peptide)
# chain: CAKGKWVPGAAGNASASA
# B10: HC131 (peptide)
# chain: CAEVVKSTWVAGNASASA
# B11: HC142 (peptide)
# chain: CAEVVTGTWVAGNASASA
# B12: HC2026 (peptide)
# chain: CAVVMCSMSYAGNASASA
# B13: FS-1509 (peptide)
# chain: CAAKRRTKRDAGNASASA
# B14: FS-967 (peptide)
# chain: CAVVNTTKRDAGNASASA
# B15: FS-1579 (peptide)
# chain: CAVKKRTKRDAGNASASA
# B16: HC1786 (peptide)
# chain: CAMEMEECSQAGNASASA
# B17: HC1753 (peptide)
# chain: CAMEECSQRLAGNASASA
# B18: FS-135 (peptide)
# chain: CALRGRSRRLAGNASASA
# B19: FS-478 (peptide)
# chain: CAQDVRCRRLAGNASASA
# B20: FS-282 (peptide)
# chain: CAQGERSRRLAGNASASA
# B21: FS-16 (peptide)
# chain: CACRARRRRLAGNASASA
# B22: FS-109 (peptide)
# chain: CAWPTRRRRLAGNASASA
# B23: HC1490 (peptide)
# chain: CAIYQCCDLDAGNASASA
# B24: HC470 (peptide)
# chain: CAPCTINYTIAGNASASA
# B25: HC2447 (peptide)
# chain: CAEFEVPCHRAGNASASA
# B26: FS-1193 (peptide)
# chain: CAEPARRRRLAGNASASA
# B27: FS-1233 (peptide)
# chain: CALRQRRRRLAGNASASA
# B28: FS-1204 (peptide)
# chain: CAGRGRRRRLAGNASASA
# Molecular target: furin, P09958
# Sequence (P09958 whole entry): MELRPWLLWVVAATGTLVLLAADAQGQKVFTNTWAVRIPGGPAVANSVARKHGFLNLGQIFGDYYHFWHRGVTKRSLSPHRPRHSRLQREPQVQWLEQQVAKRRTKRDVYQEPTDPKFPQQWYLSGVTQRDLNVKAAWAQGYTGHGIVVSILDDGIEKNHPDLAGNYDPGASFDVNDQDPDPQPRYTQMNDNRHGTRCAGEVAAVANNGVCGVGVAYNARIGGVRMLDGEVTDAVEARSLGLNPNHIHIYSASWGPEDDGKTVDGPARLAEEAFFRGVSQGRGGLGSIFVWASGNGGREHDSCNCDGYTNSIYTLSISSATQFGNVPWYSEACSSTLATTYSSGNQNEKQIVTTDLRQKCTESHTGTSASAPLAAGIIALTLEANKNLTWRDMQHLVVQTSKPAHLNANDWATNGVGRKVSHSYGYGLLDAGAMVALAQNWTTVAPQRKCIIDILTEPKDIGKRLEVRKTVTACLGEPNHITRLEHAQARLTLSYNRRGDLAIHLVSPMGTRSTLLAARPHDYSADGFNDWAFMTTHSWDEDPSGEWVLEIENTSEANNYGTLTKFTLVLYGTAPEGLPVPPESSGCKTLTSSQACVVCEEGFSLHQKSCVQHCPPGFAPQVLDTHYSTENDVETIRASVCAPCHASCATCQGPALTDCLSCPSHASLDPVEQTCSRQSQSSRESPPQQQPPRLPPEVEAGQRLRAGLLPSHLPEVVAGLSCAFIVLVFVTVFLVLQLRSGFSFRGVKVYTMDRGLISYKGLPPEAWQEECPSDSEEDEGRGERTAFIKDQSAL
# Experiment: furin cleavage Z-score vs untreated control; higher = more cleavage, active = 3.5 or more, inactive = 1 or less, 8 variable residues between constant flanks
# Method in brief: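 The cleavage Z-score was derived for purified furin acting on 8-mer peptides held on magnetic beads and fused to a cDNA oligonucleotide. Digests lasted 7.5, 15 or 30 min at 1:10 enzyme:substrate in 50 mM HEPES pH 7.5 with CaCl2 and NaCl. Sequencing counts of released DNA, log-transformed against furin-free reactions, were lowess-adjusted and scaled by median absolute deviation.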
Sequence,furin cleavage Z-score (7.5 min),furin cleavage Z-score (15 min),furin cleavage Z-score (30 min)
B1,-0.0981 (inactive),-0.342 (inactive),-1.07 (inactive)
B2,0.778 (inactive),0.663 (inactive),0.94 (inactive)
B3,0.463 (inactive),-0.673 (inactive),-0.438 (inactive)
B4,10.8 (active),11.8 (active),10.4 (active)
B5,-0.833 (inactive),-0.214 (inactive),0.898 (inactive)
B6,6.22 (active),6.56 (active),6.5 (active)
B7,6.61 (active),9.22 (active),8.81 (active)
B8,0.23 (inactive),0.474 (inactive),0.565 (inactive)
B9,0.591 (inactive),-0.0194 (inactive),1.21
B10,-2.1 (inactive),-0.614 (inactive),-0.545 (inactive)
B11,-0.000356 (inactive),-0.439 (inactive),1.54
B12,-0.445 (inactive),0.764 (inactive),0.688 (inactive)
B13,13.3 (active),12.3 (active),8.72 (active)
B14,0.253 (inactive),1.14,0.849 (inactive)
B15,13.7 (active),14.1 (active),11.3 (active)
B16,0.949 (inactive),-0.743 (inactive),0.205 (inactive)
B17,0.426 (inactive),-0.514 (inactive),1.09
B18,3.28,5.92 (active),6.35 (active)
B19,1.46,1.58,0.0369 (inactive)
B20,0.753 (inactive),4.38 (active),1.23
B21,9.49 (active),9.51 (active),8.36 (active)
B22,8.56 (active),10.6 (active),9.39 (active)
B23,-1.27 (inactive),-0.493 (inactive),-0.515 (inactive)
B24,-0.109 (inactive),-0.36 (inactive),-0.753 (inactive)
B25,1.12,0.425 (inactive),0.814 (inactive)
B26,3.5 (active),3.06,4.29 (active)
B27,7.25 (active),8.53 (active),7.51 (active)
B28,0.638 (inactive),1.19,1.19
